Laboratory results taken from PubChem BioAssay AID720676 (National Center for Advancing Translational Sciences (NCATS), 2013).
Results filed as inconclusive are left out. Calls of active or inactive are those of the source. The call rests on the fitted dose curve; in most records, active means well fitted curve in the direction sought with a large enough effect; inconclusive means small, poorly fitted or top-dose-only effect, or another doubt; inactive means no such curve, though single readings can be large or run the other way.

Experiment: qHTS of small molecules that selectively kill Giardia lamblia: GS isolate Assay for SAR
Settings: Giardia lamblia GS isolate viability; series mostly up to 38.3 µM
Source text: Giardia lamblia is a human pathogen afflicting impoverished nations, and the most common cause of outbreaks of diarrhea in the United States. Giardia has been classified by the CDC as a category B bioterrorism organism. The favored anti giardiasis drugs in the US are metronidazole or tinidazole, compounds that have undesirable side effects. Moreover, increasing resistance to these drug regimens and recurrence remains a concern. It is thus clear that alternative drug treatments are needed.
In collaboration with the University of Maryland (College Park), a bioluminescence Giardia viability assay based on the trophozoites' ATP content was developed. This assay is suitable for high throughput screening, and miniaturized the assay for compound screening in 1536-well plates. The Molecular Libraries Small Molecule Repository (MLSMR) was screened against this assay to find compounds that selectively kill Giardia trophozoites (AID 540267). Selected compounds were re-acquired to confirm their trophozoite toxicity activity (AID 588397) and lead chemotypes were identified for medicinal chemistry optimization. The data herein is the result of the first round of SAR for this project. Decrease in luminescence signal indicative of tropozoite growth inhibition (inhibitors) is the desired outcome for this assay.
NIH Chemical Genomics Center [NCGC]
NIH Molecular Libraries Probe Centers Network [MLPCN]
Assay Submitter (PI): Osnat Herzberg, University of Maryland, College Park, MD.
Giardia assay media was dispensed to an assay plate at 2 ul / well volume. Twenty-three nanoliter / well compounds were pinned into the plates using the Kalypsys robotic system. Giardia trophozoites were dispensed into the well at a concentration of 100 cells / well and incubated anaerobically at 37C for 48 hours. After compound incubation, 4 ul/ well ATPLite 1-Step luminescence assay detection reagent was and the plates were incubated at room temperature. After 30 min of incubation with the detection reagent, luminescence signal was obtained using the PerkinElmer ViewLux plate reader. Data was then processed and normalized to both positive and negative controls. Biosafety level 2 laboratory practices were observed throughout the duration of this screen.

| SMILES | outcome |
| --- | --- |
| Cc1ccnc(NC(=S)N2CC3CN(c4ncc(C(F)(F)F)cc4Cl)CC3C2)c1 (stereo unspecified) | inactive |
| Cc1ccnc(N=C(N)N2CCN(c3cccc(C(F)(F)F)c3)CC2)c1 | inactive |
| COc1cccc(NC(=S)N2CCN(c3cc(Cl)cc(Cl)c3)CC2)n1 | inactive |
| Cc1cc(C)nc(NC(=S)N2CC3CN(c4ccc(Cl)cc4C(F)(F)F)CC3C2)c1 (stereo unspecified) | inactive |
| Cc1cc(C)nc(NC(=S)N2CCN(c3ccc(Cl)cc3C(F)(F)F)CC2)c1 | inactive |
| Cc1ccnc(NC(=S)N2CCN(c3cccc(C(F)(F)F)c3)CC2)c1 | inactive |
| Cc1ccnc(NC(=S)N2CC3CN(c4cccc(C(F)(F)F)c4)CC3C2)c1 (stereo unspecified) | inactive |
| Cc1ccnc(NC(=S)N[C@@H]2CCN(c3cccc(C(F)(F)F)c3)C2)c1 | inactive |
| FC(F)(F)c1cc(N2CCN(C(=S)Nc3cc(Cl)ccn3)CC2)cc(C(F)(F)F)c1 | inactive |
| Cc1cc(C)nc(NC(=S)N2CCN(c3ccc([N+](=O)[O-])cc3Cl)CC2)c1 | inactive |
| FC(F)(F)c1cccc(N2CCN(C(=S)Nc3cc(C(F)(F)F)ccn3)CC2)c1 | inactive |
| Cc1ccnc(NC(=S)Nc2cccc(C(F)(F)F)c2)c1 | inactive |
| Cc1cc(C)nc(NC(=S)N2CCN(c3ccc(Cl)c(Cl)c3)CC2)c1 | inactive |
| CC(Cc1ccccc1)C(=O)Nc1ccc(Cl)cc1C(=O)O (stereo unspecified) | inactive |
| COc1cccc(NC(=S)N2CCN(c3ccc(Cl)c(Cl)c3)CC2)n1 | inactive |
| Cc1nc(CN(C)c2ncnc3ccc(-c4ccc5[nH]ncc5c4)cc23)cs1 | inactive |
| COc1ccnc(NC(=S)N2CCN(c3ccc(Cl)cc3Cl)CC2)c1 | inactive |
| COc1ccnc(NC(=S)N2CCN(c3ncc(C(F)(F)F)cc3Cl)CC2)c1 | inactive |
| Cc1cc(C)nc(NC(=S)N2CCN(c3ncccc3C#N)CC2)c1 | inactive |
| Cc1ccnc(NC(=S)N2CCCN(c3cccc(C(F)(F)F)c3)CC2)c1 | inactive |
| CSC(Cc1ccc(Cl)cc1)C(=O)Nc1ccc(Cl)cc1C(=O)O (stereo unspecified) | inactive |
| COc1ccnc(NC(=S)N2CCN(c3cccc(Cl)c3Cl)CC2)c1 | inactive |
| FC(F)(F)c1cccc(N2CCN(C(=S)Nc3nccc4ccccc34)CC2)c1 | inactive |
| Cc1cc(C)nc(NC(=S)N2CCN(c3ccc(Cl)cc3Cl)CC2)c1 | inactive |
| Cc1ccnc(NC(=S)N2CCCc3ccc(C(F)(F)F)cc32)c1 | inactive |
| S=C(Nc1cc(Cl)ccn1)N1CCN(c2cccc(Cl)c2Cl)CC1 | inactive |
